Compound activity: PubChem, National Center for Advancing Translational Sciences (NCATS)
Pf growth 96h = P. falciparum growth inhibition at 96 hour, primary screen for plastid delayed-death inhibitors | P. falciparum luciferase reporter growth, 96 h | Potency, µM (titrated, usually from 28.7 µM), usual class: inhibitors | actives 6.9% (n = 320,000) | AID 504834
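Plates of compound plus infected erythrocytes (2% hematocrit, 0.05% parasitemia final) incubate 96 hours, 37 C, 5% CO2. Detection reagent added; reduced luminescence from the parasites' luciferase reporter flags inhibition.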
FBPA Giardia inh = Giardia lamblia aldolase inhibition; purified Giardia FBPA; Potency, µM (series often up to 59.6 µM), most hits filed as inhibitors; actives 0.71% (n = 290,000); AID 2451; note: nearly all actives have a fitted effect of over 55% in size
Target sequence (A8B2U2 whole entry, looked up): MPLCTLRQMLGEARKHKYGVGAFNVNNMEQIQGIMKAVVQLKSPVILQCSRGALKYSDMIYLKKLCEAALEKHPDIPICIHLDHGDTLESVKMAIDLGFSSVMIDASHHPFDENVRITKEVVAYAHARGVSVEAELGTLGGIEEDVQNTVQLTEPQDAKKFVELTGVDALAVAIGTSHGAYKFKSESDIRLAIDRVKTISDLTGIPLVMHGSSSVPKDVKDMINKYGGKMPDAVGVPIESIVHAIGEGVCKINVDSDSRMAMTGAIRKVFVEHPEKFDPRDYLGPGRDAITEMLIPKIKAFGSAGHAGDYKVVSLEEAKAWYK
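Giardia FBPA (40 nM reagent) was preincubated 10 min at RT with compound (up to 57.5 uM final), then substrate plus GAPDH/TPI/NAD/arsenate coupling system with diaphorase/resazurin was added; resorufin fluorescence (525/598 nm) was read after 20 min.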
NS1 inh = influenza NS1 inhibition; Potency, µM (series often up to 46.1 µM); actives 0.4% (n = 270,000); AID 2326; calls by dose curve; note: actives are rising curves; nearly all actives have a fitted effect of over 50% in size
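Read-out: OD600 growth recovery of NS1-expressing budding yeast. Cells grown overnight at 30C in -URA glucose medium, washed, resuspended and diluted 1:100 in 2% galactose assay medium, pH 6.0. Same strain lacking NS1 served as positive control.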
Shiga inhibitor = Shiga toxin inhibition; AID 2315; inhibition, % at 38.7 µM; actives 9.2% (n = 290,000); Vero cells, Shiga toxin protein synthesis inhibition reporter; in the data active = inhibition mostly above about 28%, no sharp cut-off; inactive = mostly below about 43%
CHX counter = counter-screen hit for Shiga toxin inhibitors, cycloheximide | actives 12% (n = 300,000) | cell reporter, cycloheximide protein synthesis inhibition counterscreen | max response, % | AID 2314; in the data active = max response mostly above about 13%, no sharp cut-off; inactive = mostly below about 14%; note: read at 38.3 µM for the half of the compounds with a filed dose
Pf growth 48h = inhibits P. falciparum growth in the first generation, 48 h; P. falciparum luciferase growth in erythrocytes, 48 h; Potency, µM (top dose mostly 28.7 µM), usual class: inhibitors; actives 5.9% (n = 310,000); AID 504832
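Growth was read as firefly luciferase luminescence after a 48 h, 37 C, 5% CO2 exposure of compounds to reporter-bearing P. falciparum cultures (0.1% parasitemia, 2% hematocrit final) in Albumax-supplemented RPMI 1640.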
Numbers stand for hits; . = inactive; ? = inconclusive; / = not tested or not shown; + = active, no number; [ ] = dose if it differs, or a comment. A selection: hits, their analogues and other compounds. The true share with any hit is near 21%. Unless noted, calls come from the whole dose curve; as a rule, active = well fitted curve in the direction sought with a large enough effect; inconclusive = small, poorly fitted or top-dose-only effect, or another doubt; inactive = no such curve, though single readings can be large; an effect the other way counts as inactive or inconclusive.

SMILES | Pf growth 96h | FBPA Giardia inh | NS1 inh | Shiga inhibitor | CHX counter | Pf growth 48h
CC(C)OCCCNC(=O)c1cc(-c2cccs2)nc2ccccc12 | . | . | . | . | . | .
Cn1c(SCC(=O)c2ccccc2)nnc1-c1ccccn1 | . | . | . | 113 | 53 | .
COc1ccccc1OCCn1cc(/C=N/NC(N)=S)c2ccccc21 | ? | . | / | . | . | ?
COc1ccc(/C=N/Nc2ncccc2[N+](=O)[O-])c(OC)c1 | . | . | / | 51 | . | .
Cc1cccc(Nc2cc(=O)[nH]c(=O)[nH]2)c1 | 11.7µM | . | . | . | . | .
CCOC(=O)c1cc(C#N)c(N2CCN(c3ccccn3)CC2)nc1-c1ccccc1 | . | . | / | . | . | ?
CCOc1ccc2ncc(S(=O)(=O)c3ccccc3)c(N3CCC4(CC3)OCCO4)c2c1 | 10µM | . | . | . | . | 13µM
O=C(O)CSc1ncnc2c1oc1ccccc12 | . | . | . | . | . | .
CC(C)C(NC(=O)c1ccccc1)C(=O)OCn1nnc2ccccc2c1=O (configuration not stated) | . | / | / | / | / | .
CN(Cc1ccccn1)C(=O)CC1C(=O)NCCN1Cc1cccc(Oc2ccccc2)c1 (configuration not stated) | ? | . | . | . | . | .
CCN(CC)[C@@H](C)CN1c2ccccc2Sc2ccccc21 | 6.4µM | . | / | / | / | .
COc1cc(SC)ccc1C(=O)NCCOc1ccc(F)cc1 | . | . | . | 74 | 45 | .
C/C(=C\c1ccccc1)CN1CCN(Cc2ccc(C)o2)C(CCO)C1 (configuration not stated) | 2.1µM | . | . | . | . | ?
COc1ccc(NC(=O)CC(C)CC(=O)NCc2ccc(F)cc2)c(OC)c1 (configuration not stated) | . | . | . | . | . | .
Cc1cccc(C)c1NC(=S)NC1CCCCC1 | 10µM | . | . | . | . | .
N/C(=N\OC(=O)C(c1ccccc1)c1ccccc1)c1ccncc1 | ? | . | . | . | . | 2.94µM
C[C@H]([C@H](O)c1ccccc1)N(C)C(=O)CN | . | . | . | . | . | .
S=C(Nc1ccc2nsnc2c1)NC1CCCCC1 | . | 1.8µM | . | 88 | 59 | .
CC(=O)NCc1ccc(-c2nc3ccccc3s2)cc1 | . | . | . | 58 | 39 | .
O=C(NC(=S)Nc1ccccc1Cl)C1CC1 | ? | / | . | . | 44.8 | .
Cc1[nH]c(=O)[nH]c(=O)c1N1CCOCC1 | . | . | . | . | . | .
O=C(NCc1ccc2c(c1)OCO2)c1cccc(F)c1 | . | . | . | . | . | .
COc1ccc(C2=Nn3c([n+](C)c4ccccc43)SC2)cc1 | . | . | . | . | . | 0.828µM
O=C(CCN1CCN(c2ccccc2)CC1)Nc1ccccc1F | . | . | . | . | . | .
CC1(C)Oc2ccc(C#N)cc2[C@@H](N2CCCC2=O)[C@@H]1O | . | . | . | . | . | .
SMILES | Pf growth 96h | FBPA Giardia inh | NS1 inh | Shiga inhibitor | CHX counter | Pf growth 48h
CCN(CC)CCOc1cccc(C(C)C)c1 | . | . | . | . | . | .
CN(Cc1ccc(F)cc1)C(=O)c1sccc1-c1ccccc1 | ? | / | . | . | . | .
O=C(Nc1cccc(NC(=O)c2cccs2)c1)c1ccc(F)cc1 | . | . | . | . | . | .
Cc1cc2ncn(/N=C/c3cccnc3)c2cc1C | ? | . | . | . | . | 15µM
O=C(N/N=C/c1cccnc1)c1sc2ccccc2c1Cl | . | . | . | . | 21 | ?
Cc1c(Cl)cccc1N/C(SCC(=O)N1CCCCCC1)=C(/C#N)c1nc2ccccc2s1 | 1.5µM | . | . | . | . | 2.1µM
COCCOC(=O)c1[nH]c2c(c1C)C(=O)CC(c1cc(OC)c(OC)c(OC)c1)C2 (configuration not stated) | 9.3µM | . | . | . | . | 5.2µM
COc1ccc(CC(=O)Nc2ccc3c(c2)CCC3)cc1OC | . | . | . | . | . | /
CCN(CC)C1CCN(Cc2c(C(=O)N3CCCCCCC3)nc3ccc(Cl)cn23)C1 (configuration not stated) | 12µM | / | . | . | . | ?
COc1ccc(C(=O)OCc2cc(C)ccc2C)cc1S(=O)(=O)N1CCCC1 | 10µM | / | / | / | / | 7.4µM
O=[N+]([O-])c1ccc(O)c(CN2CCCCCC2)c1 | . | . | . | / | . | .
Cc1oc2cc3oc(=O)c(CCC(=O)NCCN4CCOCC4)c(C)c3cc2c1C | 10µM | . | . | 31 | 29 | .
CCN(CC)c1ccc(NC2=C(Cl)C(=O)c3ccccc3C2=O)cc1 | 2.94µM | ? | . | 128.3 | 59.7 | .
COc1ccc(C2CCCN2C(=O)Nc2ccc(F)cc2)cc1OC (configuration not stated) | . | . | . | . | . | .
O=C(OCCN1C(=O)c2cccc3c(N4CCOCC4)ccc(c23)C1=O)c1ccc(Cl)cc1 | 12µM | . | . | . | . | ?
CN(C)S(=O)(=O)c1cccc(C(=O)Nc2ccccc2)c1 | . | . | . | . | . | .
COc1cccc(CNC(=O)COC(=O)CCS(=O)(=O)c2ccc(C)cc2)c1 | . | / | / | / | / | .
COc1ccc(-n2c(C)cc(/C=C3\C(=N)N4N=C(CC(=O)N5CCOCC5)SC4=NC3=O)c2C)cc1 | 13µM | / | ? | . | . | 13µM
Cc1noc(C)c1S(=O)(=O)N(CC(=O)NCc1ccc(F)cc1)c1ccc(C(C)C)cc1 | . | / | . | . | . | ?
COC(=O)c1ccc(N/C=C/C(=O)c2ccccc2)cc1 | 13µM | . | . | 48 | 43 | .
COc1ccc(CCNC(=O)CCc2nnc(Cc3ccc4c(c3)OCO4)o2)c(OC)c1 | . | . | . | . | . | .
CC1(C)Cc2c(sc3c2c(=N)n(Cc2ccco2)c(=O)n3CC(=O)Nc2cccc(Cl)c2)CO1 | 10.4µM | . | ? | . | . | ?
Cc1onc(-c2ccccc2Cl)c1C(=O)Nc1cccc2cccnc12 | ? | . | . | . | . | 9.3µM
COc1ccc(/C=C/C(=O)Oc2cccc(/C=N/NC(=O)Cc3ccc(Br)cc3)c2)cc1 | ? | . | . | 89.4 | 48.6 | ?
CCc1ccccc1NS(=O)(=O)c1ccc2[nH]cc(C(=O)NCC3CCCO3)c(=O)c2c1 (configuration not stated) | / | . | . | . | . | /
SMILES | Pf growth 96h | FBPA Giardia inh | NS1 inh | Shiga inhibitor | CHX counter | Pf growth 48h
CCC1=C2CC[C@H]3C(=O)NC(=O)[C@H]3[C@H]2[C@@]2(C)C(=NCC3CC3)OC(=O)N2C1=O | / | . | / | / | / | /
Nc1c(S(=O)(=O)c2ccccc2)nnn1-c1ccccc1 | ? | . | . | . | . | .
C=CCc1cccc2cc(C(=O)Nc3ccccc3C(=O)O)c(=O)oc12 | .[5.75 µM] | . | . | . | . | .
Cc1ccc2c(c1)N(C(=O)CCC(=O)NCCCN1CC(C)CC(C)C1)CCO2 (configuration not stated) | . | . | . | . | . | .
COC(=O)c1[nH]c(C)c(/C(O)=C2\C(=O)C(=O)N(CCN3CCOCC3)C2c2ccc(C)o2)c1C (configuration not stated) | . | . | . | . | . | .
CCn1cc(Br)c(C(=O)Nc2ccc(OC)cc2)n1 | / | . | . | . | 21 | .
COc1ccc(C2CC(c3ccccc3)=NN2C(=O)c2ccc(F)cc2)cc1 (configuration not stated) | . | . | . | . | . | 12µM
Cc1nc(CN(C)C(=O)CC2C(=O)NCCN2Cc2ccc(-c3ccccc3)cc2)cs1 (configuration not stated) | . | / | . | 25.6 | . | .
CCCCCCCn1c(=N)n(CC(=O)c2ccco2)c2ccccc21 | 11.7µM | . | . | . | . | /
Cc1cccc(C)c1NC(=O)c1cc(-c2ccccn2)nc2ccccc12 | ? | . | / | . | . | .
